Experimental data taken from PMC7862700, “An all-to-all approach to the identification of sequence-specific readers for epigenetic DNA modifications on cytosine”.

Tests used:
Test in all cases: DAPPL (digital affinity profiling via proximity ligation, sequencing); 10 mM Tris-HCl pH 7.5, 50 mM NaCl, 1 mM DTT, 4% glycerol, room temperature, 30 min; GST-TFs on glutathione beads, 16-mer random dsDNA library, 0.1% formaldehyde crosslink after washing; high values mean tight binding
[1] = molecular target: T1, ERG (Homo sapiens, UniProt P11308 1-479); conditions: protein: recombinant; tags: N-terminal GST; dsDNA, one strand shown
T1 sequence: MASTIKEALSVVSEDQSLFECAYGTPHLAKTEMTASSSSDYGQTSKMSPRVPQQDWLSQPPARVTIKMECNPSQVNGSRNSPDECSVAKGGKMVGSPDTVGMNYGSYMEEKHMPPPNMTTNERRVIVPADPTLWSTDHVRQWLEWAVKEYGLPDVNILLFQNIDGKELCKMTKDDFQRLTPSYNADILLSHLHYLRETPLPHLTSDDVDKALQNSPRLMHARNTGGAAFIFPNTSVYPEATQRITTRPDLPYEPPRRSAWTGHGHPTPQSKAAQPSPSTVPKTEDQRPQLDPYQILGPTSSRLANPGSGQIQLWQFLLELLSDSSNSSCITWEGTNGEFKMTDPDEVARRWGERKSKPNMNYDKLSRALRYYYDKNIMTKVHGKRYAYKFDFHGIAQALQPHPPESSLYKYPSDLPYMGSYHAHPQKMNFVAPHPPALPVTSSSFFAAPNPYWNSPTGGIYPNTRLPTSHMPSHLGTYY
In short: (§1)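 In yeast, human transcription factors were expressed with a GST fusion, then pulled down on glutathione beads and given DNA barcodes. Pooled with a tag-only sample, they were exposed to 200 nmole of a 16-mer random double-stranded DNA library (Tris/NaCl/DTT/glycerol buffer, room temperature, 30 min), washed, crosslinked with 0.1% formaldehyde, proximity-ligated using BsaI/T4 ligase for 1 h at 37 °C, PCR-amplified and read on an Illumina NextSeq500. Each hexamer's frequency of reads for a factor, divided by the matching frequency for the tag-only sample, gives the binding signal.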

[2] = molecular target: ELF1 (Homo sapiens, UniProt P32519 1-619); conditions: protein: recombinant; tags: N-terminal GST; dsDNA, one strand shown
In short: as §1

[3] = molecular target: T2, EHF (Homo sapiens, UniProt Q9NZC4 1-300); conditions: protein: recombinant; tags: N-terminal GST; dsDNA, one strand shown
T2 sequence: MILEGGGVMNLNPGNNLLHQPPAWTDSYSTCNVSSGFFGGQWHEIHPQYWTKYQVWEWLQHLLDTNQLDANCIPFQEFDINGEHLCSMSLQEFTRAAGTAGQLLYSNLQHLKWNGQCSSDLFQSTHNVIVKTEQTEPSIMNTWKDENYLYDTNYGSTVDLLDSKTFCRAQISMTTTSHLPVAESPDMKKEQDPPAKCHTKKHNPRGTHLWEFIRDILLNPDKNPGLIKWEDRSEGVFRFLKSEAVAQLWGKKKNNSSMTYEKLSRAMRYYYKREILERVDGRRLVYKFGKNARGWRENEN
In short: as §1

[4] = molecular target: T3, FEV (Homo sapiens, UniProt Q99581 1-238); conditions: protein: recombinant; tags: N-terminal GST; dsDNA, one strand shown
T3 sequence: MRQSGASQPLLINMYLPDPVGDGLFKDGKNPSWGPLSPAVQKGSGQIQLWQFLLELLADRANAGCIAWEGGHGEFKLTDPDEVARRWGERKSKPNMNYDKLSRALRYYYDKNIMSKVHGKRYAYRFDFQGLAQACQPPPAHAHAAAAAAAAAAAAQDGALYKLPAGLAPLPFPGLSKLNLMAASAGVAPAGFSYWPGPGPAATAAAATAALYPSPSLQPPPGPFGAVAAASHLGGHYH
In short: as §1

[5] = molecular target: HSF1 (Homo sapiens, UniProt Q00613 1-529); conditions: protein: recombinant; tags: N-terminal GST; chain copies: 3; dsDNA, one strand shown
In short: as §1

[6] = molecular target: ELF4 (Homo sapiens, UniProt Q99607 1-663); conditions: protein: recombinant; tags: N-terminal GST; dsDNA, one strand shown
In short: as §1

[7] = molecular target: T4, ELK4 (Homo sapiens, UniProt P28324-2 1-405); conditions: protein: recombinant; tags: N-terminal GST; dsDNA, one strand shown
T4 sequence: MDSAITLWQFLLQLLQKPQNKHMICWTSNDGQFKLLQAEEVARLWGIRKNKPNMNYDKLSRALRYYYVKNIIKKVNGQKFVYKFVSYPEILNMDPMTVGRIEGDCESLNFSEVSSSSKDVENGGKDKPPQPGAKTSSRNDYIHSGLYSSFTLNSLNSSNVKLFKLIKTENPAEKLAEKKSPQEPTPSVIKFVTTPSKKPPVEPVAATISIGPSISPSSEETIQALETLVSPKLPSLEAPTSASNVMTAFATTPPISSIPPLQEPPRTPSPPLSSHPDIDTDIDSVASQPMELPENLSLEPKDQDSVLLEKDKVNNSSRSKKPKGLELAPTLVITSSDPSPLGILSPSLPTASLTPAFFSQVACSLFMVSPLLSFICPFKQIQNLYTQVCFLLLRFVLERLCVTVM
In short: as §1

[8] = molecular target: T5, ETV2 (Homo sapiens, UniProt O00321 1-342); conditions: protein: recombinant; tags: N-terminal GST; dsDNA, one strand shown
T5 sequence: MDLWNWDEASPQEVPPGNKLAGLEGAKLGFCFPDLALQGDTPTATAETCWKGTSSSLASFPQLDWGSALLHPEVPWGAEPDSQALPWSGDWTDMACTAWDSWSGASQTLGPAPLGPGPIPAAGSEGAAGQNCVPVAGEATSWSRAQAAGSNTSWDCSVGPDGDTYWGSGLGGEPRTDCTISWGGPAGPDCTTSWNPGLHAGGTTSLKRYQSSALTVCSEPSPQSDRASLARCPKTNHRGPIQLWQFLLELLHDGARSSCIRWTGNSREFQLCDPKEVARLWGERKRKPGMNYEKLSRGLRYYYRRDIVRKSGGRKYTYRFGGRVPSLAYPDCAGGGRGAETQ
In short: as §1

[9] = molecular target: CRX (Homo sapiens, UniProt O43186 1-299); conditions: protein: recombinant; tags: N-terminal GST; dsDNA, one strand shown
In short: as §1

[10] = molecular target: ETV1 (Homo sapiens, UniProt P50549 1-477); conditions: protein: recombinant; tags: N-terminal GST; dsDNA, one strand shown
In short: as §1

[11] = molecular target: T6, ETV3L (Homo sapiens, UniProt Q6ZN32 1-361); conditions: protein: recombinant; tags: N-terminal GST; dsDNA, one strand shown
T6 sequence: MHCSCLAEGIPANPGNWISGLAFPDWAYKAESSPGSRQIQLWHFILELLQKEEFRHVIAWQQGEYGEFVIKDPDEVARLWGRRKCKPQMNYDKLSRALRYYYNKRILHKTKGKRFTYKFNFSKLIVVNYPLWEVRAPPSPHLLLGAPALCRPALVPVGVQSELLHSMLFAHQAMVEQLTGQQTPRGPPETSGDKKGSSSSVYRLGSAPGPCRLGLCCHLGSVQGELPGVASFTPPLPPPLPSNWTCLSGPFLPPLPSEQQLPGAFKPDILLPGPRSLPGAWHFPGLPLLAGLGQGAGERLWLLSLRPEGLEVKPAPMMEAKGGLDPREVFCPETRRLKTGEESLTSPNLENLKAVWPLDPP
In short: as §1

[12] = molecular target: T7, ETS2 (Homo sapiens, UniProt P15036 1-469); conditions: protein: recombinant; tags: N-terminal GST; dsDNA, one strand shown
T7 sequence: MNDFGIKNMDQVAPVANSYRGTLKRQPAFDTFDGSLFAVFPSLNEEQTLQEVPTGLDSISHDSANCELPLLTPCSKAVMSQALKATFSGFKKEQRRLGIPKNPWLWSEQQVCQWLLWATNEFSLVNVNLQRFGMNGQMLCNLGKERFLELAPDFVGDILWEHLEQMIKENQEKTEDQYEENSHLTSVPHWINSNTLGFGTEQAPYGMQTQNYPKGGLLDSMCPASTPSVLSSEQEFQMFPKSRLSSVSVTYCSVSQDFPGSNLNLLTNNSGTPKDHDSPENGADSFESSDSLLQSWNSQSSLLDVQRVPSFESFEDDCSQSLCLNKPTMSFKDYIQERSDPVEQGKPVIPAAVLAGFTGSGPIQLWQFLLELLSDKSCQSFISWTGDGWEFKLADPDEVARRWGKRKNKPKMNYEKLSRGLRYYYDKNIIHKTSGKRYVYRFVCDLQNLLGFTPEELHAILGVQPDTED
In short: as §1

[13] = molecular target: T8, SPDEF (Homo sapiens, UniProt O95238 1-335); conditions: protein: recombinant; tags: N-terminal GST; dsDNA, one strand shown
T8 sequence: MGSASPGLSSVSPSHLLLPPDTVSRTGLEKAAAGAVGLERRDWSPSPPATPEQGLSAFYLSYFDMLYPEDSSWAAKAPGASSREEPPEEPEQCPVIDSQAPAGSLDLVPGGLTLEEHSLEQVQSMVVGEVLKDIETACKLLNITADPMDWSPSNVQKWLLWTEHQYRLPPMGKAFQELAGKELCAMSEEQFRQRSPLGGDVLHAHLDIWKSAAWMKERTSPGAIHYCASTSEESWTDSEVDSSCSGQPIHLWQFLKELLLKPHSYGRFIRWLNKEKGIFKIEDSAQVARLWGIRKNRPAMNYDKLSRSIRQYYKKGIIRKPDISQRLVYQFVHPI
In short: as §1

[14] = molecular target: T9, ETV7 (Homo sapiens, UniProt Q9Y603 1-341); conditions: protein: recombinant; tags: N-terminal GST; dsDNA, one strand shown
T9 sequence: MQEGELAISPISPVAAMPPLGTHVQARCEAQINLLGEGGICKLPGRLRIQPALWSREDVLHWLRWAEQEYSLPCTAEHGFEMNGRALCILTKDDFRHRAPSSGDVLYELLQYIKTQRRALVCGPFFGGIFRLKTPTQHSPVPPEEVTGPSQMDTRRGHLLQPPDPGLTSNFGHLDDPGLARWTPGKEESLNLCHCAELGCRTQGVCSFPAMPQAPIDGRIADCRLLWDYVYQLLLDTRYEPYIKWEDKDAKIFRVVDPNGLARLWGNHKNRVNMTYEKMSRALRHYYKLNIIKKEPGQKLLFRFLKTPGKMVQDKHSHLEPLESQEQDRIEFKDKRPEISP
In short: as §1

[15] = molecular target: T10, ETV3 (Homo sapiens, UniProt P41162-2 1-143); conditions: protein: recombinant; tags: N-terminal GST; dsDNA, one strand shown
T10 sequence: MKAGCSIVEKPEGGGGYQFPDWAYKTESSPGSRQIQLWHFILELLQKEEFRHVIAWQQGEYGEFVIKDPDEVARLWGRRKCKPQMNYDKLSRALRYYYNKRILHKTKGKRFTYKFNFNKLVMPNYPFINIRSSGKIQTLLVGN
In short: as §1

[16] = molecular target: ETV6 (Homo sapiens, UniProt P41212 1-452); conditions: protein: recombinant; tags: N-terminal GST; dsDNA, one strand shown
In short: as §1

ETV6, sequence (P41212 whole entry): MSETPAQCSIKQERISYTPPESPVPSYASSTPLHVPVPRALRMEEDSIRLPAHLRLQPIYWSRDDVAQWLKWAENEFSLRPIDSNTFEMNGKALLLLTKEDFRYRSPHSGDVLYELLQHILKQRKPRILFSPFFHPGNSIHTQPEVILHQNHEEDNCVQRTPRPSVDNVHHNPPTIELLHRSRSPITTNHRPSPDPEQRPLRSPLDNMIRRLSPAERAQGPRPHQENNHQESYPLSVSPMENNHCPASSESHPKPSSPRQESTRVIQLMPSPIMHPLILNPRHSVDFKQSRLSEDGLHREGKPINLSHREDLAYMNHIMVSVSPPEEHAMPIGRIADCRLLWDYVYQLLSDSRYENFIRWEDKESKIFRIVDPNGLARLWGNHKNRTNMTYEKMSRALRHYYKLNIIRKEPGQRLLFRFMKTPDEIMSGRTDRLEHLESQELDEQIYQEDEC
ELF1, sequence (P32519 whole entry): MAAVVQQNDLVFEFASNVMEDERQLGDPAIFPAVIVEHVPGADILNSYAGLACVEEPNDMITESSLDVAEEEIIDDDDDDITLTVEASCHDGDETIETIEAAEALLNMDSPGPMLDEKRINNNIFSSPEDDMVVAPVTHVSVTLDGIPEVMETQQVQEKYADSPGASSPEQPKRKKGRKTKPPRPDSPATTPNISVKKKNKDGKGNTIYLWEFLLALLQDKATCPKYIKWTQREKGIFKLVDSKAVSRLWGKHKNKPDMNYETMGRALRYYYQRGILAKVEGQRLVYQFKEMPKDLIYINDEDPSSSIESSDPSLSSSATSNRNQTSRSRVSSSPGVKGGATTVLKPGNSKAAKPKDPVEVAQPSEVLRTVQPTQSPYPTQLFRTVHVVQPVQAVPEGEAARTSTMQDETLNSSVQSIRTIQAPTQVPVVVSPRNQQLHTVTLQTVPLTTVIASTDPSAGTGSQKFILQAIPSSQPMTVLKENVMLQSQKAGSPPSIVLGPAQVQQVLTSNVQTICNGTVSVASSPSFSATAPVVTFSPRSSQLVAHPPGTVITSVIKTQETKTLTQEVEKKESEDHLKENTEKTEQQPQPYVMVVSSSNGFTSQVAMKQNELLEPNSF
HSF1, sequence (Q00613 whole entry): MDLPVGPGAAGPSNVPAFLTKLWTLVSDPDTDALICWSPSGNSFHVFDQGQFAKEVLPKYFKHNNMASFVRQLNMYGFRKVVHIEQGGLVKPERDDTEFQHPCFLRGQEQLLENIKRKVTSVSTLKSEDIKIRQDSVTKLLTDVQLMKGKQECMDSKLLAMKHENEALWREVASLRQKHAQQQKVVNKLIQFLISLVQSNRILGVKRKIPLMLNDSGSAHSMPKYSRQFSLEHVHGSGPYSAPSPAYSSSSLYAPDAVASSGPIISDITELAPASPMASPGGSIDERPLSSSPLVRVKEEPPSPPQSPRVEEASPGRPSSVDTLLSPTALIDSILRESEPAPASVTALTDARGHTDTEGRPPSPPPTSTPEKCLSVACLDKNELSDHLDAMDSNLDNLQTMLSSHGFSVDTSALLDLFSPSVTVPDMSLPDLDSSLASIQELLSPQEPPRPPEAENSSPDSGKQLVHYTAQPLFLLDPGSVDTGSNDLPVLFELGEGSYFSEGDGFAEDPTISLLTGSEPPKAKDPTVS
ETV1, sequence (P50549 whole entry): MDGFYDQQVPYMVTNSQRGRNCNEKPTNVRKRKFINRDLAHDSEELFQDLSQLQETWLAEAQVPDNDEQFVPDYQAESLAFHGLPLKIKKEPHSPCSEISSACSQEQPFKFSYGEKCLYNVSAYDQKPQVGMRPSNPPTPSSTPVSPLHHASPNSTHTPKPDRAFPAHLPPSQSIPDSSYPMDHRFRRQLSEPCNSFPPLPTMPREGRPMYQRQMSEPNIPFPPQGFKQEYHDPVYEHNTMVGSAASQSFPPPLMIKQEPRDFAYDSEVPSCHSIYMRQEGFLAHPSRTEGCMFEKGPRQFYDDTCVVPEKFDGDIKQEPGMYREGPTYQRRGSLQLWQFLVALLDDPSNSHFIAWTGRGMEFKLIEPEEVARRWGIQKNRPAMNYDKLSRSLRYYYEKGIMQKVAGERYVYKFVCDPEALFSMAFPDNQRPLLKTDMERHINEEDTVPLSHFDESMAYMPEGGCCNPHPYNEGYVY
ELF4, sequence (Q99607 whole entry): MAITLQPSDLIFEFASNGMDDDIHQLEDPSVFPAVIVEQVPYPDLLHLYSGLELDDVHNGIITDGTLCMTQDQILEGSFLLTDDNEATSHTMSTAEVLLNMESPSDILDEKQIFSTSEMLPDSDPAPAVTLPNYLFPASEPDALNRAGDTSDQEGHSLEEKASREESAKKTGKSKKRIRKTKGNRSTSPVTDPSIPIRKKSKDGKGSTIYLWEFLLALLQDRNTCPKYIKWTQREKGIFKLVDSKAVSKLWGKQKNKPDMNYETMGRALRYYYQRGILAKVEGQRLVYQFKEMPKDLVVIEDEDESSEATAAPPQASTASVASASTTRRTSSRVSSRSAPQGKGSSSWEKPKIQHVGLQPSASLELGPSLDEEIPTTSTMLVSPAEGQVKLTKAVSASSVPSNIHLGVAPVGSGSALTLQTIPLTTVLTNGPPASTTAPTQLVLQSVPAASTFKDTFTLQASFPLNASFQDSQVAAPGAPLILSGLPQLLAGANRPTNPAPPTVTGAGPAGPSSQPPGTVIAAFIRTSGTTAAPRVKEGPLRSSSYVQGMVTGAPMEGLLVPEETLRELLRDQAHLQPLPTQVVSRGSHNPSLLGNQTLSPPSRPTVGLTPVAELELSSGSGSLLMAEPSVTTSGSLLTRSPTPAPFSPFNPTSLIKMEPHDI
CRX, sequence (O43186 whole entry): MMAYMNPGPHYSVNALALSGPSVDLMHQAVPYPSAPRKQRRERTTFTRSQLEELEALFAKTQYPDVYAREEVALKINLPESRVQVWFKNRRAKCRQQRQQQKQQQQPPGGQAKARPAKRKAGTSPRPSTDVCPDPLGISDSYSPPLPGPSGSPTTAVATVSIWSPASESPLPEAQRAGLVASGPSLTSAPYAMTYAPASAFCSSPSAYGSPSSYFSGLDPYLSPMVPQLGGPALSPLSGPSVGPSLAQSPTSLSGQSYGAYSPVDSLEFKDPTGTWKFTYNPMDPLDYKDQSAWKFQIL

Q: How did the binding signal [1] turn out when ATTAGT was run?
A: The binding signal was 1.01 fold enrichment (6-mer frequency, TF over GST control).

Q: What about the binding signal [2] of the same sequence?
A: Its binding signal is 1.03 fold enrichment (6-mer frequency, TF over GST control).

Q: What about the binding signal [3] of the same sequence?
A: Its binding signal is 1 fold enrichment (6-mer frequency, TF over GST control).

Q: And the binding signal [4]?
A: Its binding signal is 1.01 fold enrichment (6-mer frequency, TF over GST control).

Q: And the binding signal [5]?
A: Its binding signal is 1.69 fold enrichment (6-mer frequency, TF over GST control).

Q: What about the binding signal [6] of the same sequence?
A: Its binding signal is 1.06 fold enrichment (6-mer frequency, TF over GST control).

Q: And the binding signal [7]?
A: Its binding signal is 1.2 fold enrichment (6-mer frequency, TF over GST control).

Q: And the binding signal [8]?
A: Its binding signal is 1.12 fold enrichment (6-mer frequency, TF over GST control).

Q: What about the binding signal [9] of the same sequence?
A: Its binding signal is 2.44 fold enrichment (6-mer frequency, TF over GST control).

Q: And the binding signal [10]?
A: The binding signal was 1.03 fold enrichment (6-mer frequency, TF over GST control).

Q: What about the binding signal [11] of the same sequence?
A: Its binding signal is 1.03 fold enrichment (6-mer frequency, TF over GST control).

Q: What about the binding signal [12] of the same sequence?
A: Its binding signal is 1.01 fold enrichment (6-mer frequency, TF over GST control).

Q: What about the binding signal [13] of the same sequence?
A: The binding signal was 1.06 fold enrichment (6-mer frequency, TF over GST control).

Q: And the binding signal [14]?
A: Its binding signal is 1.08 fold enrichment (6-mer frequency, TF over GST control).

Q: What about the binding signal [15] of the same sequence?
A: The binding signal was 1.01 fold enrichment (6-mer frequency, TF over GST control).

Q: What about the binding signal [16] of the same sequence?
A: The binding signal was 1.01 fold enrichment (6-mer frequency, TF over GST control).
